# Measurements reported in PubChem BioAssay (EPA / NIEHS).
# More than one record can exist for a structure, and the calls need not agree. Activity calls are given as the source filed them. Rule for the calls: active = hit-call score of the fitted dose curve at least 0.9, where 1 is the maximum; inactive = score below 0.9.
# Read-out: not listed separately
# Test: BSK_4H_SRB: Viability Assessment in the BioMAP Diversity Plus: 4H Assay (AID 2283027);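 note: cells exposed to compound for 24 h before staining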;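 for AC50: curves fitted both ways versus DMSO so AC50 may be loss or gain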
# Settings: primary human endothelial cells (HUVEC)
# Procedure, shortened: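 Cytotoxicity readout: sulforhodamine B (0.1%) staining of total protein after 10% TCA fixation, measured at 560 nm in human umbilical vein endothelium at 24 h. DMSO set the baseline; fitting was bidirectional.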
SMILES,outcome,AC50
O=[N+]([O-])c1ccccc1,inactive,
CCOP(=S)(S)OCC,inactive,
CC(C)(C)OOC(C)(C)C,inactive,
CC(C)Nc1ccc(Nc2ccccc2)cc1,,9.88 µM (active)
CC(C)(C)c1ccc(O)cc1,inactive,
CC(Cc1ccc(OCC(=O)O)cc1)NCC(O)c1csc(C(F)(F)F)n1 (centres undefined),inactive,
COCCOCCO,inactive,
ClC(Cl)c1ccccc1,inactive,
COP(=O)(CCC(=O)NCO)OC,inactive,
Nc1ccc(Cl)cc1,inactive,
C=CC(=O)OCC(F)(F)C(F)F,inactive,
COP(=O)(O)OC,inactive,
CCCCN(CCCC)SN(C)C(=O)Oc1cccc2c1OC(C)(C)C2,,27.2 µM (active)
CCOS(=O)(=O)OCC,inactive,
O=c1ssc(Cl)c1Cl,,5.42 µM (active)
c1ccc(OP(Oc2ccccc2)Oc2ccccc2)cc1,inactive,

# Read-out: not listed separately
# Test: BSK_BE3C_SRB: Viability Assessment in the BioMAP Diversity Plus: BE3C Assay (AID 2283028);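 for AC50: fitted both ways so AC50 may mark signal gain or loss versus DMSO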
# Settings: primary human bronchial epithelial cells
# Procedure, shortened: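 Overt cytotoxicity was assessed as total protein in confluent human primary bronchial epithelial cultures 24 h after chemical addition, using 0.1% sulforhodamine B staining read at 560 nm.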
SMILES,outcome,AC50
O=[N+]([O-])c1ccccc1,inactive,
CCOP(=S)(S)OCC,inactive,
CC(C)(C)OOC(C)(C)C,inactive,
CC(C)Nc1ccc(Nc2ccccc2)cc1,,33.2 µM (active)
CC(C)(C)c1ccc(O)cc1,inactive,
CC(Cc1ccc(OCC(=O)O)cc1)NCC(O)c1csc(C(F)(F)F)n1 (centres undefined),inactive,
COCCOCCO,inactive,
ClC(Cl)c1ccccc1,inactive,
COP(=O)(CCC(=O)NCO)OC,inactive,
Nc1ccc(Cl)cc1,inactive,
C=CC(=O)OCC(F)(F)C(F)F,inactive,
COP(=O)(O)OC,inactive,
CCCCN(CCCC)SN(C)C(=O)Oc1cccc2c1OC(C)(C)C2,inactive,
CCOS(=O)(=O)OCC,inactive,
O=c1ssc(Cl)c1Cl,,5.34 µM (active)
c1ccc(OP(Oc2ccccc2)Oc2ccccc2)cc1,inactive,

# Read-out: Thrombomodulin, THBD (gene 7056)
# Test: BSK_3C_Thrombomodulin: BioMAP Diversity Plus: 3C Assay for Thrombomodulin Biomarker Activity (AID 2283029)
# Settings: primary human endothelial cells (HUVEC); actives raise or lower the signal
# Procedure, shortened: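 ELISA measurement of thrombomodulin on HUVEC surface 24 h after chemical dosing; activity fitted in both directions relative to DMSO vehicle.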
SMILES,outcome,AC50
O=[N+]([O-])c1ccccc1,inactive,
CCOP(=S)(S)OCC,inactive,
CC(C)(C)OOC(C)(C)C,inactive,
CC(C)Nc1ccc(Nc2ccccc2)cc1,inactive,
CC(C)(C)c1ccc(O)cc1,inactive,
CC(Cc1ccc(OCC(=O)O)cc1)NCC(O)c1csc(C(F)(F)F)n1 (centres undefined),inactive,
COCCOCCO,inactive,
ClC(Cl)c1ccccc1,inactive,
COP(=O)(CCC(=O)NCO)OC,inactive,
Nc1ccc(Cl)cc1,inactive,
C=CC(=O)OCC(F)(F)C(F)F,inactive,8.19 µM (active)
COP(=O)(O)OC,inactive,
CCCCN(CCCC)SN(C)C(=O)Oc1cccc2c1OC(C)(C)C2,inactive,
CCOS(=O)(=O)OCC,inactive,
O=c1ssc(Cl)c1Cl,inactive,
c1ccc(OP(Oc2ccccc2)Oc2ccccc2)cc1,inactive,
